# Source: PubChem (several laboratories)
# MIN6 prolif: induces beta-cell replication in MIN6 cells; MIN6 cells proliferation, ATPlite luminescence, 48 h; cells starved in 0.2% serum; 100% = growth in 10% serum; proliferation, % at 10 µM; 330,000 compounds, 0.29% hits;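 active = compounds whose signal lies at least 3.5 SD above the mean of all wells on their plate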;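 also: 0% = DMSO-treated cells in low-serum medium and 100% = 10% serum control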
# Rtt109 Vps75: blocks Candida albicans Rtt109/Vps75 acetyltransferase activity; Q5AAJ8; purified Rtt109/Vps75, ThioGlo CoA-SH fluorescence, 4 h; inhibition, % at 34.9 µM; 330,000 compounds, 0.16% hits; AID 540336;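 active = inhibition of at least 50% in every replicate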
# V-ATPase pH: regulators of yeast V-ATPase proton transport; S. cerevisiae, pHLuorin cytosolic pH fluorescence; response, % at 10 µM; 350,000 compounds, 0.37% hits; AID 504577; in the data active = response mostly above about 7.3%, no sharp cut-off; inactive = mostly below about 5.4%; also: actives read high
# DAGLB inhibitor: diacylglycerol lipase beta (human) inhibition. HEK293T DAGLB membrane lysate, EnzChek fluorogenic substrate. inhibition, % at 5.17 µM. 340,000 compounds, 0.059% hits. Q8NCG7. AID 504411; in the data active = inhibition above about 34%;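 also: 0% = enzyme with vehicle and 100% = wells lacking enzyme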
# HDAC3 inhib: blocks human histone deacetylase 3; 320,000 compounds, 0.15% hits; AID 2718; O15379; recombinant HDAC3, fluorogenic peptide/trypsin coupled, fluorescence; inhibition, % at 8.3 µM; in the data active = inhibition above about 26%, passing the limit was not always enough
# Target sequence (O15379 whole entry, looked up): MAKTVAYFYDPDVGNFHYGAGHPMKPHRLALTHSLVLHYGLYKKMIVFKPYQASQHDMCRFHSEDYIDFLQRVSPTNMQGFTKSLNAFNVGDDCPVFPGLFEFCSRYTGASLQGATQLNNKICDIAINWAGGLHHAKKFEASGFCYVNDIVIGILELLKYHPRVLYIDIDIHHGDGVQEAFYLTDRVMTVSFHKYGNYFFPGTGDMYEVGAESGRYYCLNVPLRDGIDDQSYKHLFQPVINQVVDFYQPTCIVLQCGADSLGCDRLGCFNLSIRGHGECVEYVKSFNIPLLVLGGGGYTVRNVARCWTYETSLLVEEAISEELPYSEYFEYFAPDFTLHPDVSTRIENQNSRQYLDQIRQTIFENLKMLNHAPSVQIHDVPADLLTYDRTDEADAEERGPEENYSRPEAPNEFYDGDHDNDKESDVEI
# VATPase regulator: yeast V-ATPase proton transport regulation. shares compounds with V-ATPase pH. S. cerevisiae pHLuorin cytosolic pH. response, % at 10 µM. 980 compounds, 2% hits; in the data active = response above about 24%;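 also: plate controls were vehicle wells for no effect and positive control wells for full effect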
# * marks the source's active call; other numbers are inactive results; . = no result shown. Hits are enriched below; roughly 0.96% of the tested compounds scored in any of these assays.
SMILES,MIN6 prolif,Rtt109 Vps75,V-ATPase pH,DAGLB inhibitor,HDAC3 inhib,VATPase regulator
CC(=O)NCCc1nc2cc(NC(=O)c3ccccc3Cl)ccc2n1C,.,2,1,0,2,.
Cc1csc(NC(=O)CSc2nncn2C)n1,-2,-10,13*,0,1,-2
COc1cccc(N2C(=O)/C(=C\c3cccs3)NC2=S)c1,3,4,21*,-1,0,-4
O=C1C2CCCCN2C(=O)N1CCN1CCN(c2cccc(Cl)c2)CC1 (stereo not given),.,-2,6.3*,2,.,1
CCOc1ccc(Oc2c(/C=N/NC(N)=O)c(C)nn2-c2ccccc2)cc1,-1,9,-4,-1,6,.
Cc1ccc(-n2c(C)nnc2SCC(=O)N(C)C2CCS(=O)(=O)C2)cc1 (stereo not given),-3,-2,-2,0,-2,.
O=C(c1ccc(-n2cncn2)c([N+](=O)[O-])c1)N1CCN(S(=O)(=O)c2c(F)cccc2F)CC1,-2,-1,3,3,1,.
CC1CCc2cc(F)ccc2N1C(=O)CCl (stereo not given),.,12,-2,2,.,.
CSc1nnc(-c2ccccc2)o1,0,-2,0,-6,-4,1
COCCNC(=S)N(CCc1c(C)[nH]c2ccccc12)Cc1ccco1,2,1,11*,-2,7,-3
C=CC[C@@H](CC(=O)N(CCO)Cc1ccccc1)C(=O)N[C@@H](C)COC(=O)[C@@H](CC=C)CC(=O)OC(C)(C)C,0,-6,14*,-3,4,5
Cc1cccc(-n2c(CNC(=O)COc3ccccc3)nnc2SCC(=O)Nc2nccs2)c1,0,-9,7,0,3,.
CC(=O)N/C(=C\c1ccccc1)C(=O)N1CCOCC1,-1,6,10*,0,2,2
CC(=O)N1CCN(C(=O)c2ccc3c(c2)OCO3)CC1,-4,-3,1,3,1,.
ON1C(c2ccc(Cl)cc2Cl)N(O)[C@H]2CCCC[C@H]21 (stereo not given in full),-1,-2,0,-2,-1,.
O=C(c1ccccc1Br)N1CCN(c2ccc([N+](=O)[O-])c(N3CCOCC3)c2)CC1,-2,15,3,0,3,.
COc1ccccc1CN(C)C(C)C(=O)Nc1cccc(C(C)=O)c1 (stereo not given),1,4,1,-4,0,.
C[C@H](CO)N1C[C@H](C)[C@@H](CN(C)Cc2cccc3c2OCCCO3)OCc2cnnn2CCCC1=O,.,.,9.4*,-2,.,2
N#Cc1sc(NCc2cccc(Cl)c2)nc1Cl,1,-1,1,0,0,.
Nc1nc(NCc2ccco2)nc(N2CCCCCC2)c1[N+](=O)[O-],-2,-5,23*,6,.,1
O=C(Nc1ccc2c(c1)OCCO2)C(=S)NCc1ccccc1,-4,1,1,-1,-3,.
Cc1ccc(-c2nc(N)n(S(=O)(=O)c3ccc(C)cc3)n2)cc1,-2,.,8.7*,-1,-2,-1
O=C(O)CCS(=O)(=O)c1cccc2cccnc12,-1,.,-2,2,4,.
Cc1ccc(S(=O)(=O)C=CS(=O)(=O)c2ccc(C)cc2)cc1,.,.,20*,6,.,115*
O=S(N1CCCCC1)C12CC3CC(CC(C3)C1)C2 (stereo not given),2,-6,15*,4,0,2
SMILES,MIN6 prolif,Rtt109 Vps75,V-ATPase pH,DAGLB inhibitor,HDAC3 inhib,VATPase regulator
O=C(Nc1cc(-c2nc3ncccc3o2)ccc1Cl)c1cccs1,6,5,0,-4,3,.
O=C(NC(C(=O)N/N=C/c1ccncc1)c1n[nH]c(=O)c2ccccc12)c1ccccc1 (stereo not given),-2,3,-1,15,5,.
C/C(=N\O)C(C)(C)Nc1cccc(Br)c1,0,12,16*,-3,1,4
c1ccc(Cc2nnc3sc(-c4ccccn4)nn23)cc1,2,-7,11*,2,7,-2
CC(=O)c1cccc(NS(=O)(=O)N2CCCCC2)c1,1,-7,16*,4,-10,2
CC(Sc1ccccc1)C(=O)Nc1cccc(N(C)S(C)(=O)=O)c1 (stereo not given),1,0,-2,0,2,.
